This is part of a sample that, as a whole, favours compounds with a hit. Of some 79,000 tested, about 15% had one in any assay. Activity calls are given as the source filed them. Rule as the data show it: active = growth inhibition above about 70%; inactive = the rest. Where a SMILES comes first, the peptide text is derived from it. The star is where a group is joined. Cbz = O=C(OCc1ccccc1)*; Bn = c1ccc(C*)cc1
Columns and labels:
[1] = NCI Yeast Anticancer Drug Screen. Data for the rad50 strain (AID 155);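 also: 0% = growth of vehicle-only cultures of the same strain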; conditions: S. cerevisiae rad50 strain growth inhibition; at 50.0 µM; stronger effect = higher value
Procedure, shortened: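 Growth of the mutant yeast was measured after compound exposure and referenced to vehicle-treated cultures.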

[2] = NCI Yeast Anticancer Drug Screen. Data for the mec2-1 strain (AID 157); conditions: S. cerevisiae mec2-1 strain, at 50.0 µM, stronger effect = higher value
Procedure, shortened: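 Using mec2-1 yeast: add compound, measure growth, express inhibition versus vehicle-treated cultures.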

[3] = NCI Yeast Anticancer Drug Screen. Data for the sgs1 mgt1 strain (AID 161);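 also: 0% = growth of cultures given vehicle only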; conditions: S. cerevisiae sgs1 mgt1 strain, at 50.0 µM, stronger effect = higher value
Procedure, shortened: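 Growth of a repair-deficient yeast mutant was monitored after compound treatment and expressed as inhibition relative to vehicle-treated cultures.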

[4] = NCI Yeast Anticancer Drug Screen. Data for the cln2 rad14 strain (AID 165);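 also: 0% = growth equal to vehicle treated cultures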; conditions: S. cerevisiae cln2 rad14 strain, at 50.0 µM, stronger effect = higher value
Procedure, shortened: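 Yeast strain cln2 rad14, bearing defects in cell cycle control and DNA repair, serves as the test system; values reflect growth inhibition compared with vehicle.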

[5] = NCI Yeast Anticancer Drug Screen. Data for the bub3 strain (AID 167); conditions: S. cerevisiae bub3 mutant strain, at 50.0 µM, stronger effect = higher value
Procedure, shortened: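 Whole-cell yeast assay. The mutant strain was incubated with compounds, and growth inhibition was determined by comparison with vehicle-treated cells.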

[6] = NCI Yeast Anticancer Drug Screen. Data for the mlh1 rad18 strain (AID 175); conditions: S. cerevisiae mlh1 rad18 strain growth inhibition; at 50.0 µM; stronger effect = higher value
Procedure, shortened: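 Steps: expose repair-defective yeast to compound; measure growth; express inhibition against vehicle-treated controls.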

Measured: growth inhibition

COC1OC(CO)C(O)C(NC(=O)OCc2ccccc2)C1O (stereo unspecified)
inactive: [1] 2.6% | [2] -1.7% | [3] 3.05% | [4] -46.1% | [5] 1.1% | [6] -13.4%

NC(=O)NC(=O)CC1NC(=O)NC1=O (stereo unspecified)
inactive: [1] 9.25% | [2] 12% | [3] 18.1% | [4] 12.1% | [5] -4.1% | [6] -16.4%

CC(O)COC(C)COC(C)c1ccccc1 (stereo unspecified)
inactive: [1] 1.6% | [2] 0.3% | [3] -4% | [4] -2.35% | [5] 2.2% | [6] 4.65%

CCCCCCCCO[Si](OCCCCCCCC)(OCCCCCCCC)OCCCCCCCC
inactive: [1] -24.6% | [2] -26.3% | [3] -16.8% | [4] 6.9% | [5] -15.2% | [6] -20.9%

Cc1cc(C#N)c[n+](C)c1
inactive: [1] -7.25% | [2] -14.3% | [3] -25% | [4] 16.1% | [5] 5.25% | [6] -3.75%

CCCCCCCCCCCCCCCC(=O)OCC(COP(=O)(O)OC1CCC2(C)C(=CCC3C2CCC2(C)C(C(C)CCCC(C)C)CCC32)C1)OC(=O)CCCCCCCCCCCCCCC (stereo unspecified)
inactive: [1] 1.9% | [2] 4.05% | [3] 22.2% | [4] -5.5% | [5] -3.1% | [6] -4.8%

Cc1ccc(S(=O)(=O)N2CN(S(=O)(=O)c3ccc(C)cc3)CN(S(=O)(=O)c3ccc(C)cc3)C2)cc1
inactive: [1] -29.4% | [2] -32.2% | [3] -22.8% | [4] -6.9% | [5] -40.3% | [6] -24.8%

O=c1cccc2c3ccccc3ccn12
inactive: [1] 22.9% | [2] 7% | [3] 15.3% | [4] 12.3% | [5] 15.3% | [6] 13.5%

O=COC1CC2CC1c1ccccc12 (stereo unspecified)
inactive: [1] 4.8% | [2] -9.7% | [3] -1.7% | [4] -7.8% | [5] -3.85% | [6] 6.8%

COc1cc2c(cc1OC)C(=O)/C(=C/c1ccc(O)cc1)CC2
inactive: [1] 36.5% | [2] -8.9% | [3] 43.5% | [4] 24.9% | [5] 23.2% | [6] 22.4%

N[C@H]1c2c(Cl)cccc2C(=O)[C@H]1O
inactive: [1] -3.7% | [2] -1.35% | [3] -23.2% | [4] -4.65% | [5] -2.2% | [6] -49.5%

CCOC(=O)COc1ccc(Cl)cc1C
inactive: [1] 11.7% | [2] -4.7% | [3] -2.4% | [4] 4.45% | [5] 6.8% | [6] -17.2%

C[N+](C)(C)C1C2(CCCCC2)NC(=O)C12CCCCC2 (stereo unspecified)
inactive: [1] 5.6% | [2] -0.75% | [3] -11.5% | [4] -3.1% | [5] -5.85% | [6] -2.9%

CCOC(=O)c1ccc(CS(=O)c2ccccc2)c([N+](=O)[O-])c1 (stereo unspecified)
inactive: [1] 14.7% | [2] -4.75% | [3] 20.6% | [4] 3.55% | [5] 58.1% | [6] 18.2%

CC(C)(c1ccc(O)c([N+](=O)[O-])c1)c1ccc(O)c([N+](=O)[O-])c1
inactive: [1] -2.65% | [2] -2.75% | [3] -4.6% | [4] -26.4% | [5] -2.9% | [6] 7.2%

COC(=O)C1(CC(=O)c2cc(Cl)ccc2Cl)NC(=S)NC(=O)C1C#N (stereo unspecified)
inactive: [1] 19.9% | [2] -9.1% | [3] -8.15% | [4] 30.5% | [5] -6.75% | [6] 2.1%

CC(=O)NC(CCCNC(=O)N(CCCl)N=O)C(=O)NCc1ccccc1 (stereo unspecified)
inactive: [1] -1.85% | [2] -16.5% | [3] 1.75% | [4] 23.3% | [5] 2.65% | [6] -13.6%

O=C(CCCc1ccccc1)OCC(=O)c1ccc(-c2ccccc2)cc1
inactive: [1] 19.4% | [2] 6.45% | [3] 11.2% | [4] 3.45% | [5] 12.8% | [6] 14.6%

COc1c(C(=O)O)ccc(C(=O)NCCCCCN(O)C(=O)CCC(=O)NCCCCCN(O)C(=O)CCC(=O)NCCCCCN(O)C(C)=O)c1OC
inactive: [1] -7.25% | [2] 4.25% | [3] -5.35% | [4] -24.9% | [5] -0.6% | [6] -28.4%

CC12CCC/C(=N\NC(N)=S)C1C(=O)NC(=O)C2 (stereo unspecified)
inactive: [1] -6.8% | [2] 2.65% | [3] -2.6% | [4] 33% | [5] 12.4% | [6] 7.15%

C=CCc1cc(C(=O)C(=O)c2cc(CC=C)c(OC(C)=O)c(OC)c2)cc(OC)c1OC(C)=O
inactive: [1] 3.2% | [2] 6.75% | [3] 6.45% | [4] 6.8% | [5] -5.85% | [6] 8.25%

O=C1Cc2nc(CO)c(CO)c(CO)c2CO1
inactive: [1] -43% | [2] -34.6% | [3] -72.7% | [4] -2.85% | [5] -37% | [6] -47%

O=C(NC/C=C/Br)Oc1cccc2ccccc12
inactive: [1] -0.05% | [2] 18.6% | [3] 0.9% | [4] 36.8% | [5] 2.85% | [6] 11.3%

CC(C)C(NC(=O)C(CSCc1ccccc1)NC(=O)OCc1ccccc1)C(=O)O (stereo unspecified) (Cbz-Cys(Bn)-Val-OH; configuration not given here)
inactive: [1] 24.1% | [2] -2.4% | [3] 13.4% | [4] 28.1% | [5] -2.1% | [6] 21.1%

Nc1cccc2sccc12
inactive: [1] 4.25% | [2] 5.15% | [3] -3.85% | [4] -4.1% | [5] 11.9% | [6] -3.35%

CC(Cc1ccccc1)c1ccccc1 (stereo unspecified)
inactive: [1] 15.9% | [2] 16.2% | [3] 10.7% | [4] 3.35% | [5] -0.05% | [6] 2.1%

CO[C@H](C)[C@@](O)(C(=O)OCC1=CCN2CCC[C@@H]12)C(C)C
inactive: [1] -2.3% | [2] -9.4% | [3] 32.4% | [4] 8.65% | [5] 4.5% | [6] 16.3%

O=c1[nH]cc(CNC2CCCCC2)c(=O)[nH]1
inactive: [1] 21.5% | [2] -9.35% | [3] 7.65% | [4] -0.2% | [5] 4.6% | [6] 8.2%

CC1CCCCC1(O)C(C(=O)O)c1ccccc1 (stereo unspecified)
inactive: [1] -8.1% | [2] -9.85% | [3] 0.3% | [4] -1.95% | [5] -22% | [6] -29.6%

CCN(CC)CCNC(=O)Nc1ccc(OC)cc1
inactive: [1] 2.15% | [2] 24% | [3] 13.8% | [4] -0.05% | [5] 32.8% | [6] 7.65%

Cn1c(=O)c2c(nc(CCNC(=O)c3ccccc3)n2C)n(C)c1=O
inactive: [1] -1.15% | [2] -7.75% | [3] 11.1% | [4] -27.4% | [5] 5.6% | [6] -17.1%

N#Cc1c(-c2ccccc2)nc(-c2ccccc2)sc1=S
inactive: [1] 12.1% | [2] -0.7% | [3] 42% | [4] 4.55% | [5] 48.1%
active: [6] 73.8%

CC(C)N1CCN(c2ccncc2S(=O)(=O)N2CCCCC2)CC1
inactive: [1] -14.1% | [2] -23.2% | [3] -12.3% | [4] -5.5% | [5] -21.9% | [6] -30.4%

O=C(CCC(=O)NO)NO
inactive: [1] 1.4% | [2] -12.6% | [3] 4.75% | [4] -17.7% | [5] -20.9% | [6] -15.9%

COc1ccc(CC2OC(C)CC(C)(C)O2)cc1 (stereo unspecified)
inactive: [1] 38.2% | [2] -12.2% | [3] 4.75% | [4] -55.8% | [5] -4.5% | [6] 37.2%

Cc1ccc(C(=O)NNC(=O)c2ccc3ccccc3c2)cc1
inactive: [1] -15.4% | [2] -19.4% | [3] 7% | [4] 10.2% | [5] -16.6% | [6] -12.9%

C/C(=N\NC(=O)c1cc(C)nc2ccc(Br)cc12)c1ccccc1O
inactive: [2] 63% | [4] 48.3% | [5] 7.3%
active: [1] 71.1% | [3] 79.8% | [6] 72.5%

O=C(O)C(O)C(O)C(O)C(O)C(=O)O.[Cu+2] (stereo unspecified)
inactive: [1] 1.2% | [2] -6.15% | [3] 2.25% | [4] 0% | [5] -4.4% | [6] 15.2%

COc1cc(/C=C(\C#N)c2ccccn2)cc(Br)c1O
inactive: [1] -7.35% | [2] 5.15% | [3] -3.9% | [4] 17.2% | [5] 25.8% | [6] -21.6%

CC(=O)CCc1ccccc1
inactive: [1] 5.6% | [2] -7.8% | [3] -0.9% | [4] -23% | [5] -1.75% | [6] 1.9%

Cc1ccc(NCCN(C)C)c2c(=O)c3cccc(O)c3sc12
inactive: [2] 35.1% | [3] 18.2% | [4] 26.8% | [5] 40.4% | [6] 65%
active: [1] 73.5%

Reference: PubChem BioAssay (NCI)
